Source: PubChem (several laboratories)
GC-B act: human GC-B receptor activators, primary screen, HEK293 GC-B cells, cGMP TR-FRET, EC30 CNP. 0% at EC30 CNP, 100% saturating CNP. activation, % at 10 µM. hit rate 0.11% among 370,000;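 active means activation at 10 µM reaching about 35% in either raw or pattern-adjusted values, limit read from the data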
TLR4 MyD88 comp: inhibitors of TLR4-MyD88 association in cells, primary screen, cell-based, HeLa CL3-4, BLA complementation, FRET ratio; Toll-like receptor 4 (Homo sapiens) + Myeloid differentiation primary response protein …; HeLa CL3-4 TLR4/MyD88 BLA complementation; inhibition, % at 8.4 µM; hit rate 0.18% among 200,000; in the data active means inhibition above about 25%;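 further: 0% = vehicle and 100% = reference inhibitor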
TLR9-MyD88 inh: inhibitors of TLR9-MyD88 association in cells, primary screen, cell-based, CHO, BLA complementation, fluorescence; Toll-like receptor 9 (Homo sapiens) + Myeloid differentiation primary response protein …; CCF4 FRET ratio; inhibition, % at 4.98 µM; hit rate 0.21% among 340,000; AID 504734, 2011;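 active means inhibition above the mean over all tested compounds plus 3 SD, cut at about 21% in these data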;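 further: 0% = DMSO only wells and 100% = clavulanate BLA inhibitor control wells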
NOD2 RIPK2 PPI: NOD2-RIPK2 binding disruptors in cells, primary screen, fluorescence, CHO cells, BLA complementation. CCF4 ratio. hit rate 0.38% among 360,000. Receptor-interacting serine/threonine-protein kinase 2 (Homo sapiens), O43353. inhibition, % at 4.98 µM; in the data active means inhibition above about 21%;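 further: 0% = vehicle only and 100% = reference blocker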
Neddylation inh: inhibitors of cullin neddylation, primary screen, biochemical, TR-FRET, uHTS, NAE and Ubc12 | NEDD8-conjugating enzyme Ubc12 (Homo sapiens) + NEDD8-activating enzyme E1 regulatory … | inhibition, % at 25 µM | hit rate 0.58% among 360,000; in the data active means inhibition above about 36%
Target sequence (P61081 whole entry, looked up): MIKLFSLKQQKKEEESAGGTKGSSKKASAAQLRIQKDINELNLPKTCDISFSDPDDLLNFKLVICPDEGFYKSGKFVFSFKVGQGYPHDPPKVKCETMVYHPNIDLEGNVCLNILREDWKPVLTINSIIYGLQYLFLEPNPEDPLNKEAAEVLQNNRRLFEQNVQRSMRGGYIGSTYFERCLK
Target sequence (Q13564 whole entry, looked up): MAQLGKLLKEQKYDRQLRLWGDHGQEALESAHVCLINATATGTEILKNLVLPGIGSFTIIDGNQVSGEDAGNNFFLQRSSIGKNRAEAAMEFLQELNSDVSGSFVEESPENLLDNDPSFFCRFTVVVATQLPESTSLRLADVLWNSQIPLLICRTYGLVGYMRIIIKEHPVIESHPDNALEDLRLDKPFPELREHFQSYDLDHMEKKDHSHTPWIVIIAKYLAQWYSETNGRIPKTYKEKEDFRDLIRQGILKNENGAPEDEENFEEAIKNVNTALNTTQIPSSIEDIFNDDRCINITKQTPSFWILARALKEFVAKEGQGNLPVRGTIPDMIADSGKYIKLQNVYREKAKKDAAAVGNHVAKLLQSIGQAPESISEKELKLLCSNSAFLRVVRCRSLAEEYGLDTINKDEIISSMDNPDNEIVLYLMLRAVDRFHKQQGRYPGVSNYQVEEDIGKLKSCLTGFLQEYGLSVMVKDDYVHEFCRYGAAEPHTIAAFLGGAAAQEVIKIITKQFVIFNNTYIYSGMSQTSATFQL
GC-A act: GC-A stimulated cGMP production enhancers – HEK293 GC-A cells, cGMP TR-FRET, EC30 ANP, primary screen; Atrial natriuretic peptide receptor 1 (Homo sapiens), P16066; 0% at EC30 ANP, 100% saturating ANP; activation, % at 10 µM; AID 1671463, 2021; hit rate 0.14% among 370,000; in the data active means activation above about 40%
Active calls of the source: *. Sampled rows, rich in hits. Any-hit rate of the full collection: about 1.2%.

Screening COC(=O)c1cccc(Cn2ccc3ccc(-c4ccc5ccn(C(=O)c6ccccc6OC)c5c4)cc32)c1 returned GC-B act 1 and GC-A act 3.
Screening Cc1cccc(CS(=O)(=O)c2nnc([C@H](Cc3ccccc3)NC(=O)OC(C)(C)C)o2)c1 returned TLR4 MyD88 comp 5, TLR9-MyD88 inh 11, NOD2 RIPK2 PPI 65* and Neddylation inh 3.
`COc1cccc(CNC(=O)Cn2ccc3cc(S(=O)(=O)N4CCCC4)ccc32)c1` gave GC-B act 0, TLR9-MyD88 inh -17, NOD2 RIPK2 PPI -2, Neddylation inh 8 and GC-A act 1.
Cc1ccc(S(=O)(=O)N2C[C@H]3C(=O)C[C@@H](c4cccs4)N(S(=O)(=O)c4ccc(C)cc4)[C@H]3C[C@H]2c2ccccc2)cc1 was read as GC-B act 1, NOD2 RIPK2 PPI -8, Neddylation inh -10 and GC-A act -3.
CCCCCNC(=O)C(C1CC1)n1c(=O)c(-c2ccccc2)nc2ccccc21 (configuration not stated) was read as GC-B act -6, NOD2 RIPK2 PPI -2, Neddylation inh 45* and GC-A act -7.
`NC(=O)c1c(NC(=O)COC(=O)CSc2nnc(-c3ccc(Cl)cc3)o2)sc2c1CCC2` gave GC-B act -5, TLR4 MyD88 comp 8, TLR9-MyD88 inh -9, NOD2 RIPK2 PPI -12, Neddylation inh 16 and GC-A act 51*.
Screening COc1ccc(/C=C/C(=O)NC(=S)NNC(=O)c2cc(OC)c(OC)c(OC)c2)cc1OC returned GC-B act -1, NOD2 RIPK2 PPI -7, Neddylation inh 0 and GC-A act 1.
For CC(=O)Nc1ccc(Nc2nc(C)c([N+](=O)[O-])c(Nc3ccc(NC(C)=O)cc3)n2)cc1 the results were GC-B act 38*, TLR4 MyD88 comp -5, TLR9-MyD88 inh -6, NOD2 RIPK2 PPI -4, Neddylation inh -49 and GC-A act 33.
For C=CCOC(=O)C(C#N)c1nc2ccccc2nc1N1CCN(Cc2ccccc2)CC1 (configuration not stated) the results were GC-B act -8, TLR4 MyD88 comp 2, TLR9-MyD88 inh 13, NOD2 RIPK2 PPI 8, Neddylation inh 31 and GC-A act -5.
For Cc1ccc(-n2c(Cc3cccs3)nnc2SCc2ccc(C#N)cc2)cc1 the results were GC-B act -15 and GC-A act -22.
`CCOc1cc(NC(=O)c2ccco2)c(OCC)cc1NC(=O)c1ccco1` gave GC-B act -5, TLR9-MyD88 inh -15, NOD2 RIPK2 PPI -2 and GC-A act -3.
CCOC(=O)CN1CCC(c2cc(-c3ccc(Cl)cc3)n[nH]2)CC1 was read as GC-B act -5, TLR9-MyD88 inh -5, NOD2 RIPK2 PPI -4, Neddylation inh -6 and GC-A act 62*.
Screening COc1cccc(C(c2c(NC(=O)c3ccco3)sc(C)c2C)N2CCOCC2)c1 (configuration not stated) returned GC-B act -17, TLR9-MyD88 inh -3, NOD2 RIPK2 PPI -4, Neddylation inh 43* and GC-A act -23.
Brc1ccc(Cn2c(-c3cncs3)nc3ccccc32)cc1 was read as GC-B act 5, TLR4 MyD88 comp 16, TLR9-MyD88 inh 1, NOD2 RIPK2 PPI 4, Neddylation inh -76 and GC-A act 53*.
Screening COc1ccc(Cc2noc(=O)[nH]2)cc1 returned GC-B act 0, TLR9-MyD88 inh -1, NOD2 RIPK2 PPI -4, Neddylation inh 3 and GC-A act 0.
For CCOC(=O)Cn1nc(-c2ccc(Cl)cc2)cc1N the results were GC-B act 4, TLR4 MyD88 comp -1, TLR9-MyD88 inh 7, NOD2 RIPK2 PPI 0, Neddylation inh 10 and GC-A act 5.
`O=C(Cn1sc2ccccc2c1=O)NC12CC3CC(CC(C3)C1)C2` gave TLR4 MyD88 comp -4, TLR9-MyD88 inh 21*, NOD2 RIPK2 PPI 9 and Neddylation inh -6.
For Cc1cc(S(=O)(=O)ON2C(=O)c3ccccc3C2=O)ccc1F the results were GC-B act 35, TLR9-MyD88 inh 0, NOD2 RIPK2 PPI -8, Neddylation inh 15 and GC-A act 40*.
`CCC(=O)NC1=C(Cl)C(=O)C(NC(=O)CC)=C(Cl)C1=O` gave GC-B act 9, TLR9-MyD88 inh 11, NOD2 RIPK2 PPI 23*, Neddylation inh 13 and GC-A act 7.
For O=C(CCc1[nH]c2ccccc2c1Sc1ccccc1)NCCO the results were GC-B act 16, TLR4 MyD88 comp 1, TLR9-MyD88 inh 4, NOD2 RIPK2 PPI 2, Neddylation inh 7 and GC-A act 43*.
Screening CCCCNC(=O)C1(C)CCN1C(=O)c1cccnc1Oc1ccccc1 (configuration not stated) returned GC-B act 0, NOD2 RIPK2 PPI 3, Neddylation inh 1 and GC-A act 5.
For N#Cc1nc(-c2ccccc2F)oc1NCCc1ccccc1 the results were GC-B act 0, TLR4 MyD88 comp -5, TLR9-MyD88 inh 2, NOD2 RIPK2 PPI 1 and GC-A act 7.
Screening COc1ccccc1CNC(=O)c1cc(S(=O)(=O)N2CCCC2)cn1C returned GC-B act 37*, TLR9-MyD88 inh -2, NOD2 RIPK2 PPI 3, Neddylation inh -3 and GC-A act 0.
Screening COc1ccc(Cl)c2c1[nH]c1nc(SCc3cccnc3)nnc12 returned GC-B act 43*, TLR4 MyD88 comp 14, TLR9-MyD88 inh 2, NOD2 RIPK2 PPI -13, Neddylation inh -3 and GC-A act 32.
`COc1ccc2c(c(-c3ccccc3)cn2C)c1-c1ccccc1` gave GC-B act -3 and GC-A act -7.
O=C(OC12CCCN(C1)/C(=C/c1ccc(Cl)cc1)C2)c1ccno1 (configuration not stated) was read as GC-B act -7 and GC-A act -1.
Screening C#CCNC(=O)C[C@H]1C[C@@]2(C(=O)OC)C(=C[C@H](C(C)(C)C)O[C@@H]2C)N(Cc2ccco2)C1=O returned GC-B act -17 and GC-A act -21.
`O=C(c1cnn2c(-c3ccccc3)cc(-c3ccccc3)nc12)N1CCN(Cc2ccccc2)CC1` gave GC-B act 35*, TLR9-MyD88 inh -2, NOD2 RIPK2 PPI 11 and GC-A act 30.
`CCOc1ccccc1N1CCN(C(=O)C2=CC=CN3CCS(=O)(=O)N=C23)CC1` gave GC-B act 1, TLR9-MyD88 inh 6, NOD2 RIPK2 PPI 3, Neddylation inh 14 and GC-A act 1.
